Screen size: about 13,000 compounds; about 3,200 (25%) showed an effect of 50% or more. The list shows a part of the results.
Each compound was assayed on P. falciparum stage V gametocytes. Conditions: 48 h, 5 µM; inhibitor.
Design: BacTiter-Glo ATP luminescence viability of purified stage V gametocytes in 384-well plates, per cent inhibition versus DMSO
In the case of Cc1cc(CN2CCC(C(=O)Nc3ccc(-c4nc5ccccc5[nH]4)cc3)CC2)oc1C [TCMDC-124612], the “% Inhibition” value is reported as -34.2%. With CC(C)Sc1nc2c(c(=O)n1CCc1ccccc1)C1(CCCCC1)Cc1ccccc1-2 [TCMDC-123894] the “% Inhibition” value was -24.8%. For c1ccc2[nH]c(-c3ccc(-c4ccc(CN5CCC(N6CCCCC6)CC5)cc4)s3)nc2c1 [TCMDC-136787], the “% Inhibition” value was 26.44%. For Cc1cccc2nc(-c3cccc(-c4cccc(CNCCc5ccncc5)c4)c3)[nH]c12.O=C(O)C(F)(F)F [TCMDC-132844], the “% Inhibition” value was 3.347%. With CCOc1ccc(C=CC(=O)Nc2ccc3nc(N4CCN(C)CC4)cc(C)c3c2)cc1OC [TCMDC-125866] the “% Inhibition” value was -25.94%. COc1cc(-c2cnc(N)c(-c3nc4ccccc4[nH]3)c2)cc(OC)c1OC [TCMDC-138793] was tested, and the “% Inhibition” value was 9.298%. COc1ccc2nc3cc(Cl)ccc3c(NCCCN3CCNCC3)c2c1 [TCMDC-137580] was tested, and the “% Inhibition” value was 104.3%. For CCOc1ccc(-c2nonc2NC(=O)c2ccccc2)cc1OCC [TCMDC-125199], the “% Inhibition” value was 91.48%. COc1ccc(CN2CCC(CNCc3cccc(-c4ccccc4)c3)CC2)cc1 [TCMDC-141349] was tested, and the “% Inhibition” value was 97.96%. For COc1c(CN2CCOCC2)cccc1-c1cc2c(-c3ccc(C(=O)O)c(C(C)C)c3)ccnc2[nH]1 [TCMDC-135049], the “% Inhibition” value was -0.2517%. With COc1ccc(-c2cccc(NC(=O)c3cccc(C#N)c3)c2)cc1CN1CCC(O)CC1 [TCMDC-132626] the “% Inhibition” value was 84.74%. In the case of C=CCOc1ccc(CNC2CCN(Cc3ccccc3)CC2)cc1Br [TCMDC-125268], the “% Inhibition” value is reported as 13.93%. For CCCCCCN1CCC(NCc2ccc(OCCN3CCCC3)cc2)CC1 [TCMDC-141663], the “% Inhibition” value was 42.97%. In the case of CC(C)c1ccc(S(=O)(=O)Nc2cccc(CCN3CCC(N4CCCCC4)CC3)c2)cc1 [TCMDC-134075], the “% Inhibition” value is reported as 76.83%. With CN(C)CCCOC(=O)c1cc2cc(-c3ccccc3)ccc2n1S(=O)(=O)Cc1ccccc1 [TCMDC-139121] the “% Inhibition” value was 46.9%. O=C(NCc1cccc(C(F)(F)F)c1)[C@@H]1CCCN1C(=O)c1ccc(O)c(-c2ccc(Cl)c(Cl)c2)c1 [TCMDC-140832] was tested, and the “% Inhibition” value was 33.81%. For CC1CC(NCCCNc2cc(=O)c3ccccc3[nH]2)c2c(Cl)c(Cl)cc(Cl)c21 (stereo not drawn) [TCMDC-139486], the “% Inhibition” value was 41.94%. In the case of COc1cc(Nc2nccc(N3CCC(NC(=O)Nc4cccc(C(C)=O)c4)C3)n2)cc(OC)c1OC (stereo not drawn) [TCMDC-133621], the “% Inhibition” value is reported as -9.129%. O=C(C=Cc1ccc(Cl)c(Cl)c1)NCCCCCN1CCC(CCCNS(=O)(=O)c2ccc(Br)cc2)CC1 [TCMDC-139590] was tested, and the “% Inhibition” value was 106.1%. With Cc1ccc(C(c2nnnn2C2CCCC2)N(Cc2ccco2)Cc2ccccc2Cl)cc1 (stereo not drawn) [TCMDC-123569] the “% Inhibition” value was 15.39%. For O=C(Nc1cccc(C(F)(F)F)c1)c1cccc(S(=O)(=O)NC2CCCN(CC3CCCCC3)C2)c1 (stereo not drawn) [TCMDC-132769], the “% Inhibition” value was -38.48%. In the case of O=C(Nc1ccc(-c2cccc(-c3nc4ccccc4[nH]3)c2)cc1)Nc1ccc(Cl)c(Cl)c1 [TCMDC-133284], the “% Inhibition” value is reported as -10.68%. For O=C([C@H]1CCCCN1c1ccc([N+](=O)[O-])c2ccccc12)N1CCN(c2ncccn2)CC1 [TCMDC-135504], the “% Inhibition” value was -25.11%. For COc1cccc(O)c1CNCC(O)c1cccc(C(F)(F)F)c1 (stereo not drawn) [TCMDC-140396], the “% Inhibition” value was -36.87%. With Nc1nc(Cc2ccc(Cl)cc2)nc(Cc2ccc(Cl)cc2)n1 [TCMDC-137497] the “% Inhibition” value was 78.01%. For Cc1cccc(-c2ccc(CNC3CCN(CC4Cn5c(=O)ccc6ccc(F)c4c65)CC3)cn2)c1 (stereo not drawn) [TCMDC-134413], the “% Inhibition” value was -59.7%. Cc1[nH]c(C)c(-c2ccc(OCc3cc(C(F)(F)F)cc(C(F)(F)F)c3)nc2)c(=O)c1Br [TCMDC-135815] was tested, and the “% Inhibition” value was 65.31%. For COCCN1CCC(NCC(C)(C)c2nc(-c3ccc(Cl)c(O)c3)c(-c3ccncc3)[nH]2)CC1 [TCMDC-140926], the “% Inhibition” value was -95.92%. CCOc1ccccc1N1CCN(CCCNC(=O)/C(=C/C=C/c2cc3cc(Cl)c(Cl)cc3[nH]2)OC)CC1 [TCMDC-139176] was tested, and the “% Inhibition” value was 6.847%. For O=C(/C=C/c1ccc(Cl)c(Cl)c1)N1CCC(CN2CCC(Cc3c[nH]c4ccccc34)CC2)CC1 [TCMDC-140143], the “% Inhibition” value was -20.89%. In the case of O=C(Cn1c(CCc2cccc(F)c2F)cc(=O)c2ccccc21)N(CCN1CCCCC1)Cc1ccc(-c2ccc(C(F)(F)F)cc2)cc1 [TCMDC-141142], the “% Inhibition” value is reported as -28.19%. With N#Cc1ccc(N2CCN(Cc3ccc(-c4ccc(-c5nc6ccc(F)cc6[nH]5)s4)cc3)CC2)nc1 [TCMDC-133115] the “% Inhibition” value was -21.41%. For CC1CC(C)CN(CC(O)CNC(=O)Nc2ccc(Br)cc2)C1 (stereo not drawn) [TCMDC-134636], the “% Inhibition” value was 5.991%. In the case of Cc1cc(NC(=O)Nc2ccc(C#N)cc2)c2ccccc2n1 [TCMDC-138956], the “% Inhibition” value is reported as 16.86%. In the case of Cc1ccc(/C=C2/SC(=Nc3ccccc3)NC2=O)c(C)c1 [TCMDC-124428], the “% Inhibition” value is reported as 45.43%. CC1CCN(c2nc(C(=O)Nc3ccc(F)cc3C(F)(F)F)c(C(C)C)s2)CC1 [TCMDC-134661] was tested, and the “% Inhibition” value was -14.15%. For CCNc1cc(C(=O)N[C@@H](Cc2ccccc2)[C@H](O)CNCCc2cccc(C(F)(F)F)c2)cc(N2CCCC2=O)c1 [TCMDC-134552], the “% Inhibition” value was -6.04%. CCCc1cc(NCC)nc(Nc2ccc(C)cc2)n1 [TCMDC-134013] was tested, and the “% Inhibition” value was -22.6%. In the case of CCNc1cc(C(=O)N[C@@H](Cc2ccccc2)[C@H](O)CN[C@@H]2CCc3ccccc32)cc(N2CCCCS2(=O)=O)c1 [TCMDC-134706], the “% Inhibition” value is reported as 14.74%. With Cc1nc(Nc2ccc(F)cc2)nc(N2CCc3ccccc3C2C)c1CO (stereo not drawn) [TCMDC-141074] the “% Inhibition” value was -64.94%. In the case of CO/C(=C\C=C\c1cc2cc(Cl)c(Cl)cc2[nH]1)C(=O)NCCCN1CCN(c2cccc(Cl)c2)CC1 [TCMDC-139141], the “% Inhibition” value is reported as 15.28%. In the case of Cc1noc(C)c1-c1ccc(C(=C2CCCCCCC2)c2ccc(O)cc2)cc1 [TCMDC-135872], the “% Inhibition” value is reported as -5.918%. For CN(C)Cc1cccc(-c2ccc(NC(=O)c3ccc4c(=O)n(Cc5cnn(C)c5)cnc4c3)cc2)c1 [TCMDC-132370], the “% Inhibition” value was -68.25%. N[C@@H](CCNC1CCN(c2cccc(C(F)(F)F)c2)CC1)Cc1ccc(F)c(F)c1 [TCMDC-132301] was tested, and the “% Inhibition” value was 119.6%. In the case of COc1c(C2CCN(CCCCNC(=O)c3cc(-c4ccc(Cl)cc4)oc3C)CC2)ccc2c1CCCC2 [TCMDC-134696], the “% Inhibition” value is reported as 7.674%. With COc1ccc(CN(C)CCOc2ccc(NC(=O)c3cccc4c(=O)c5cc(SC)ccc5[nH]c34)cc2)cc1OC [TCMDC-131956] the “% Inhibition” value was 28.02%. CCOC(=O)c1c(C)n(C2CCCCCC2)c2cc(Br)c(O)cc12 [TCMDC-124588] was tested, and the “% Inhibition” value was -95.43%. CCNC(=O)c1cc(S(=O)(=O)N2CCN(c3ccccn3)CC2)cs1 [TCMDC-124848] was tested, and the “% Inhibition” value was 88.58%. In the case of OC(CNc1ccnc(Nc2cccc(Cl)c2)n1)c1ccccc1C(F)(F)F (stereo not drawn) [TCMDC-136578], the “% Inhibition” value is reported as -37.8%. In the case of S=C(NCC1CCCCC1)NC1CCC(CN2CCC(c3c[nH]c4ccccc34)CC2)CC1 (stereo not drawn) [TCMDC-140181], the “% Inhibition” value is reported as 104.2%. With CCN1CCC(N(Cc2ccc(-c3ccc(C(F)(F)F)cc3)cc2)C(=O)Cn2c(CCc3cccc(F)c3F)cc(=O)c3c2CCC3)CC1 [TCMDC-141265] the “% Inhibition” value was 65.76%. For CC(C)c1sc(N2CCN(C)CC2)nc1C(=O)NCCc1ccc(Cl)c(Cl)c1 [TCMDC-134295], the “% Inhibition” value was 11.7%. Clc1ccc2c(NCc3ccccn3)ccnc2c1 [TCMDC-125103] was tested, and the “% Inhibition” value was 3.053%. In the case of Oc1ccc(-c2ccccc2)cc1CN1CCCCC1 [TCMDC-125510], the “% Inhibition” value is reported as 85.49%. With O=C(/C=C/c1ccc(Cl)c(Cl)c1)NCCCCCCN1CCCN(C(=O)Nc2ccc(F)c(Cl)c2)CC1 [TCMDC-135940] the “% Inhibition” value was 14.82%. O=C(N/C=N/c1cc([N+](=O)[O-])c(-c2ccncc2)n1-c1ccccc1)c1cccc(O)c1 [TCMDC-125648] was tested, and the “% Inhibition” value was -19.59%. COc1ccc2nccc([C@@H](O)CN3CCC(NC(=O)c4ccc(Cl)c([N+](=O)[O-])c4)CC3)c2c1 [TCMDC-141037] was tested, and the “% Inhibition” value was -23.07%. In the case of CN1CCN(CC(=O)Nc2cccc(-c3ccc(-c4nc5ccc(F)cc5[nH]4)cc3)c2)CC1 [TCMDC-136978], the “% Inhibition” value is reported as 78.56%. With c1ccc2cc3c(NCCN4CCOCC4)ccnc3cc2c1 [TCMDC-125814] the “% Inhibition” value was -3.95%. CC(C)CCN1CCC(Oc2ccc(NC(=O)c3ccc4ncccc4c3)cc2Cl)C1 (stereo not drawn) [TCMDC-133982] was tested, and the “% Inhibition” value was 6.933%. In the case of COc1cc2nc(NCc3ccc(S(N)(=O)=O)cc3)nc(Nc3ccc(Oc4ccccc4)cc3)c2cc1OC [TCMDC-138256], the “% Inhibition” value is reported as 65.95%. For Cc1cc(N(CCCN(C)C)Cc2cc(F)cc(F)c2)nc(Nc2ccc(Cl)cc2)n1 [TCMDC-132203], the “% Inhibition” value was -7.276%. In the case of CC(=O)NCCNc1nccc(N2CCc3ncnc(Nc4ccc(OCc5cccc(F)c5)c(Cl)c4)c3C2)n1 [TCMDC-135392], the “% Inhibition” value is reported as 4.041%. COCc1nc(N)nc(N)c1-c1ccc(Cl)c(Cl)c1 [TCMDC-137373] was tested, and the “% Inhibition” value was -9.797%. Cc1cc(OCCCN2CCC(NS(=O)(=O)c3ccc(Cl)c(Cl)c3)C2)c2ccccc2n1 (stereo not drawn) [TCMDC-136282] was tested, and the “% Inhibition” value was -6.813%. In the case of COC(=O)c1cccc(CNCc2ccc(-c3ccc(-c4nc5cccc(C)c5[nH]4)cc3)cc2)c1.O=C(O)C(F)(F)F [TCMDC-132957], the “% Inhibition” value is reported as 77.27%. In the case of c1ccc(Oc2ccc(Nc3ccnc4cc(-c5cccc(CNCCN6CCOCC6)c5)ccc34)cc2)cc1 [TCMDC-138474], the “% Inhibition” value is reported as 52.49%. With NC(N)=NN=Cc1c[nH]c2ccc(-c3ccccc3)cc12 [TCMDC-138961] the “% Inhibition” value was -59.33%. O=[N+]([O-])c1ccc(C=NO)nc1 [TCMDC-131967] was tested, and the “% Inhibition” value was 114.3%.
